The full data set covers some 8,800 targets. This sample favours those with a hit. About 0.5% of all pairs of compound and target were hits.

Chain of UniProt Q08380 (Q08380 whole entry, looked up): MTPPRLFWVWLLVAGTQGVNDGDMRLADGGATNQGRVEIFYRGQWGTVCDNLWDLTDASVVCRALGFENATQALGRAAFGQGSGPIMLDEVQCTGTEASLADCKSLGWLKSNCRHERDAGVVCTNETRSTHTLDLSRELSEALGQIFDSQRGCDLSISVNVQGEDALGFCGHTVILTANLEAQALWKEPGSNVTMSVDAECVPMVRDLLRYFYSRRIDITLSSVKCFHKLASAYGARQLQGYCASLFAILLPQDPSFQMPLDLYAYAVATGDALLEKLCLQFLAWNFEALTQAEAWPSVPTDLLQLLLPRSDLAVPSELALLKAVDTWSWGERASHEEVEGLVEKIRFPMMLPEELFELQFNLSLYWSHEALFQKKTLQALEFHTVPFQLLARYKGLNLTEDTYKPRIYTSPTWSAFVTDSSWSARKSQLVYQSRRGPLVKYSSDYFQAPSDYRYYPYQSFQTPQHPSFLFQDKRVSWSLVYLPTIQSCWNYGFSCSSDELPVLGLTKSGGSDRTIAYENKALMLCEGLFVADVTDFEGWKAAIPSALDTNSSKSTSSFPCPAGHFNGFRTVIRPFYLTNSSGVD
Chain of UniProt Q6ZRR7 (Q6ZRR7 whole entry, looked up): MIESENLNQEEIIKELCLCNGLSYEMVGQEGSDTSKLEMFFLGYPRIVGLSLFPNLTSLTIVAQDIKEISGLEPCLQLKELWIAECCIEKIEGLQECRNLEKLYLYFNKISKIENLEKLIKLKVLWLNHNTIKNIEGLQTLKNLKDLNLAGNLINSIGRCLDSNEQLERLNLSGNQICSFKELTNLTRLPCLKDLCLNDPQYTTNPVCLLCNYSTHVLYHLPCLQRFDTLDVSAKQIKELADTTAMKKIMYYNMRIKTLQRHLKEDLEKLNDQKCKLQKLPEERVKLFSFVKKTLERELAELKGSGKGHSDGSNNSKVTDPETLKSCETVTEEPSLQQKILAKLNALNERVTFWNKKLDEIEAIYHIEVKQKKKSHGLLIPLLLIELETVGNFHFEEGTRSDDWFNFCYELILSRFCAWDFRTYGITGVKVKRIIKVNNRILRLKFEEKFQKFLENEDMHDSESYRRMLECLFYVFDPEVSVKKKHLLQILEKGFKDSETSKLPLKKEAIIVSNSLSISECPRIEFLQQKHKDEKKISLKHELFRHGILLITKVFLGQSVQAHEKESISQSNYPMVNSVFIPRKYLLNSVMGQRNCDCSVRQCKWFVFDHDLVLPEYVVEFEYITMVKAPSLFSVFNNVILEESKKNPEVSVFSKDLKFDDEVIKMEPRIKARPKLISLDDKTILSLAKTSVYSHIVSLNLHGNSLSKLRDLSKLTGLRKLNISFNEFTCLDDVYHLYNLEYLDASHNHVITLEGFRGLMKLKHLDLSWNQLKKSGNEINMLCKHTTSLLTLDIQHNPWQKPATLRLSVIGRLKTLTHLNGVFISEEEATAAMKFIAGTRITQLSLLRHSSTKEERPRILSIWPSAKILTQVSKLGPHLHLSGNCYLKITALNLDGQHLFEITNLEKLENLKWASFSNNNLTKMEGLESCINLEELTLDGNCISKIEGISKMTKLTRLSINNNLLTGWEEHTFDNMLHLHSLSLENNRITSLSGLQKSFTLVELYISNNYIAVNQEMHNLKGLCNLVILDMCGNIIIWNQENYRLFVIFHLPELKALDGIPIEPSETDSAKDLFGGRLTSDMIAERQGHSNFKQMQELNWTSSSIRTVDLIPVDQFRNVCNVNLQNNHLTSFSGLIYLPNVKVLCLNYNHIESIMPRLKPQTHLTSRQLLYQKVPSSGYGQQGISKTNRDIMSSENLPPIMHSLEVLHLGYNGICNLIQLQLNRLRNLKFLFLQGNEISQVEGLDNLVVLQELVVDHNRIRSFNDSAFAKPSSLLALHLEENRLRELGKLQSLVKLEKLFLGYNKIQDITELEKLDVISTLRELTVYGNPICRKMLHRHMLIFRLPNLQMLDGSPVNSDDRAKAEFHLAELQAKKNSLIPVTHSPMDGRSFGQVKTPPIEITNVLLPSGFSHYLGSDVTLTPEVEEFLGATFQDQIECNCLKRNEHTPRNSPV
Chain of UniProt O15243 (O15243 whole entry, looked up): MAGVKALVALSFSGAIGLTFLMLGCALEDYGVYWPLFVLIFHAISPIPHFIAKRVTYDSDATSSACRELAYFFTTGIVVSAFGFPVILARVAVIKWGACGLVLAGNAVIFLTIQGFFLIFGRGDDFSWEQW
Chain of UniProt P08473 (P08473 whole entry, looked up): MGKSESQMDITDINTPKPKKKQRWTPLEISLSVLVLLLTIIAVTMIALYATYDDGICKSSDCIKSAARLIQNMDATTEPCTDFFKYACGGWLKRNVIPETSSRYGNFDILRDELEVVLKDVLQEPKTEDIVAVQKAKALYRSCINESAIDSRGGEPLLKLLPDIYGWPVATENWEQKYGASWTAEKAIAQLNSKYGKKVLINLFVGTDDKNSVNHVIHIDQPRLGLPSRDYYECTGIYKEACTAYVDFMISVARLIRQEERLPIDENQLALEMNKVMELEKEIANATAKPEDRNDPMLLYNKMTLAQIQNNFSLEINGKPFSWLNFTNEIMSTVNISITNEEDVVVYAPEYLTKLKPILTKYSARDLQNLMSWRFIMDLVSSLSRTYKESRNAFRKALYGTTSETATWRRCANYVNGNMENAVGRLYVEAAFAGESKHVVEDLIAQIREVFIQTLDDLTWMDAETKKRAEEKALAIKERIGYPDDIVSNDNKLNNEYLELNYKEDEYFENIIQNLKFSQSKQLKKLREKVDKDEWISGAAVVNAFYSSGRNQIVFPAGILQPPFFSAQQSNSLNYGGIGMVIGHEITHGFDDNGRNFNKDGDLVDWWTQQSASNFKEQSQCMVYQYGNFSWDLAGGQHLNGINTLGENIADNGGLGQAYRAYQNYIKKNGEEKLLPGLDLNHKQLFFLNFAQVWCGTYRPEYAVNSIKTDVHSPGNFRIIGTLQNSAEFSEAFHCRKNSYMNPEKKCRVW
Chain of UniProt Q13164 (Q13164 whole entry, looked up): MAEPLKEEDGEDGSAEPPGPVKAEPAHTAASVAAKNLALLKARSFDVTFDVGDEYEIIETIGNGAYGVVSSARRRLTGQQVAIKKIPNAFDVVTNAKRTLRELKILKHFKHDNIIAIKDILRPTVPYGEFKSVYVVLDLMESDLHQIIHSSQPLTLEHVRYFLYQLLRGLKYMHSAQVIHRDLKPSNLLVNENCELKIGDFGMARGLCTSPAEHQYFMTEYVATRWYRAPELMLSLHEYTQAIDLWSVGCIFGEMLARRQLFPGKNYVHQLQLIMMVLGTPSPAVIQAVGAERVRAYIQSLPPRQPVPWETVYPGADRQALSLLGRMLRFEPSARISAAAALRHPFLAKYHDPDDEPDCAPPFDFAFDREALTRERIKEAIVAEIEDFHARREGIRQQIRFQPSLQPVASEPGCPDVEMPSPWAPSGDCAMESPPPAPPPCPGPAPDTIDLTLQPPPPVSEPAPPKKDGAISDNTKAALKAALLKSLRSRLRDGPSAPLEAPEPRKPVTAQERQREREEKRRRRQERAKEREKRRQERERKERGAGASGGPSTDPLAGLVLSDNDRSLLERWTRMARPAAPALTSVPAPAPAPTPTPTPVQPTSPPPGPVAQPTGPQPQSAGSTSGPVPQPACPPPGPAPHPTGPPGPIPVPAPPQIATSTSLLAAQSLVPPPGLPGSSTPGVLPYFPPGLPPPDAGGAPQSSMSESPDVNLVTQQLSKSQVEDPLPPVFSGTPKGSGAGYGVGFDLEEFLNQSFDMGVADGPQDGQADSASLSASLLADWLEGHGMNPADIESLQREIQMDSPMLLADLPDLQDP
Chain of UniProt Q9BVG8 (Q9BVG8 whole entry, looked up): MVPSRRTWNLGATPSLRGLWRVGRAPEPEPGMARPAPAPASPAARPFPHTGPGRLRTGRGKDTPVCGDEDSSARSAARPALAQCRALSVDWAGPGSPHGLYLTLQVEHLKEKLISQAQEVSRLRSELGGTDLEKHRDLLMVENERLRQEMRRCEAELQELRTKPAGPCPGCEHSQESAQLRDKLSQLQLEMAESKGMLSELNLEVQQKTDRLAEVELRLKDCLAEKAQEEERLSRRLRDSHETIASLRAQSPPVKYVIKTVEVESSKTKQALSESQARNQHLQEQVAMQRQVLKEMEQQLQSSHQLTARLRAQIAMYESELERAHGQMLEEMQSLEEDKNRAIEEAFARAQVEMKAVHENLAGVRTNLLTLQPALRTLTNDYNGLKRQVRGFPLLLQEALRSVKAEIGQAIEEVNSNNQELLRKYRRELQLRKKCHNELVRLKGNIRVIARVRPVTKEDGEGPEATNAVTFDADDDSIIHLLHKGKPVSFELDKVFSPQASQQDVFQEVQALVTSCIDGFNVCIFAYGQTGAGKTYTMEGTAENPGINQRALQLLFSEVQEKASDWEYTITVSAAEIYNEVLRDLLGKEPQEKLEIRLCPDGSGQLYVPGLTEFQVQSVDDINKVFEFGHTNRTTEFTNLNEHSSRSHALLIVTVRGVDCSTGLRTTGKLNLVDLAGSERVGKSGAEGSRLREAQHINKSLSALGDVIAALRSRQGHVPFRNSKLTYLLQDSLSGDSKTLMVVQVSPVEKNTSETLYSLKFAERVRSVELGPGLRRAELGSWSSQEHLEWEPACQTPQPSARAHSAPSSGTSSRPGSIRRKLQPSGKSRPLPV
Chain of UniProt P83369 (P83369 whole entry, looked up): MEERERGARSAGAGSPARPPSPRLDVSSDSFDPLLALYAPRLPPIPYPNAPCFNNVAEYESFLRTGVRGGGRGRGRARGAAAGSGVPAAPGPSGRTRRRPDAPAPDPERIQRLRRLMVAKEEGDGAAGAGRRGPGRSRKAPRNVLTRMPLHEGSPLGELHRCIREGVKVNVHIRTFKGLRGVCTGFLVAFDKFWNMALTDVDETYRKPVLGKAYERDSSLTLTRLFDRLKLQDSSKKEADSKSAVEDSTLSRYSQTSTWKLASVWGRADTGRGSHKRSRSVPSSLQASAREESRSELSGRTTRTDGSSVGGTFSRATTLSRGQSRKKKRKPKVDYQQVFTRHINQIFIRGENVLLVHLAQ

Compound in the assay: CN1CC[C@H](c2c(O)cc(O)c3c(=O)cc(-c4ccccc4Cl)oc23)[C@H](O)C1 [alvocidib]
Briefly: log2 fold change, soluble protein after heating vs DMSO (PISA); higher = thermal stabilisation; K562 lysate, 10 uM; active = over 0.2 and 3.5 SD of the protein, either way, in both replicates (recomputed). A digest of the protocol: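 A 30 min treatment with 10 μM compound was applied to crude K562 extract at 1 mg/mL protein in PBS pH 7.4 with 1 mM MgCl2. Heating for 3 min spanned 48°C-58°C, after which aliquots were pooled, adjusted to 0.5% NP-40 at 4°C and spun at 21,000xg for 90 min. TMTpro 16plex LC-MS/MS of the supernatant, with channel sums equalised, gave values recorded as log-two fold change in thermal stability against solvent controls, from duplicates.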
In the case of MARCHF6 (UniProt O60337), the log2 fold change was 0.07 (inactive).
For LSM11 (UniProt P83369), the log2 fold change was 0.134 (inactive).
Turning to METTL21A (UniProt Q8WXB1), the log2 fold change is 0.009 (inactive).
The same measure for KIF2A isoform 2 (UniProt O00139): 0.153 (inactive).
As to MAPK7 (UniProt Q13164), the log2 fold change was 0.069 (inactive).
In the case of MME (UniProt P08473), the log2 fold change was -0.01 (inactive).
LIMK1 (UniProt P53667): the log2 fold change was -0.135 (inactive).
On to MEGF8 (UniProt Q7Z7M0), for which the log2 fold change was 0.03 (inactive).
Then MCUB (UniProt Q9NWR8), with 0.019 (inactive).
As to KIFC3 isoform 6 (UniProt Q9BVG8), the log2 fold change is -0.786 (active).
With LEPROT (UniProt O15243), the log2 fold change was 0.006 (inactive).
With MMS22L (UniProt Q6ZRQ5), the log2 fold change is 0.068 (inactive).
Then MRC2 (UniProt Q9UBG0), with 0.04 (inactive); and LY6E (UniProt Q16553), with -0.726 (inactive); and MED28 (UniProt Q9H204), with -0.292 (inactive).
LGALS3BP (UniProt Q08380): the log2 fold change was -0.187 (inactive).
With LRRC9 (UniProt Q6ZRR7), the log2 fold change was 0.911 (inactive).
Consider LRRC7 (UniProt Q96NW7), for which the log2 fold change was 0.069 (inactive).
As for MRPL22 (UniProt Q9NWU5), the log2 fold change was 0.018 (inactive).
